# Laboratory results taken from publication PMC7862700, “An all-to-all approach to the identification of sequence-specific readers for epigenetic DNA modifications on cytosine”.
# Legend:
# Assay in all cases: DAPPL (digital affinity profiling via proximity ligation, sequencing); 10 mM Tris-HCl pH 7.5, 50 mM NaCl, 1 mM DTT, 4% glycerol, room temperature, 30 min; GST-TFs on glutathione beads, 16-mer random dsDNA library, 0.1% formaldehyde crosslink after washing; high values mean tight binding
# Conditions in all cases: protein: recombinant; tags: N-terminal GST; dsDNA, one strand shown
# FLI1 = target: T1, FLI1 (Homo sapiens, UniProt Q01543 1-452)
# T1 sequence: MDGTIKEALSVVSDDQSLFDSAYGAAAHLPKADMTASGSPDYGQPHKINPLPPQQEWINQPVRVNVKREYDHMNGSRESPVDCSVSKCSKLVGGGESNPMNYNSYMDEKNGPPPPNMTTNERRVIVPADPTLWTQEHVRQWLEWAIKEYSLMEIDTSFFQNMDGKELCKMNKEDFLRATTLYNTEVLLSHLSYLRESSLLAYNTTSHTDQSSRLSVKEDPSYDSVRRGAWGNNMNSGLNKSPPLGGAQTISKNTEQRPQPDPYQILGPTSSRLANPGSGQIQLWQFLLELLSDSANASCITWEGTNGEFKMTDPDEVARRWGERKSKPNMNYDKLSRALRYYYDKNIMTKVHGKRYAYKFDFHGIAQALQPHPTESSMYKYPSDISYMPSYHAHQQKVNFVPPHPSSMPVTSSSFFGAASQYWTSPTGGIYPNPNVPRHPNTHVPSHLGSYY
# In short: (§1)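 Human transcription factors fused to GST were expressed in yeast, captured on glutathione beads, given DNA barcodes and pooled with a GST-only negative control. Pools were incubated with 200 nmole of a 16-mer random double-stranded DNA library in Tris/NaCl/DTT/glycerol buffer at room temperature for 30 min. They were then washed, crosslinked with 0.1% formaldehyde, proximity-ligated (BsaI/T4 ligase, 1 h, 37 °C), PCR-amplified and sequenced on an Illumina NextSeq500. Binding signal is each 6-mer's read frequency for a factor divided by its frequency for the GST control.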
# ELK1 = target: T2, ELK1 (Homo sapiens, UniProt P19419 1-428)
# T2 sequence: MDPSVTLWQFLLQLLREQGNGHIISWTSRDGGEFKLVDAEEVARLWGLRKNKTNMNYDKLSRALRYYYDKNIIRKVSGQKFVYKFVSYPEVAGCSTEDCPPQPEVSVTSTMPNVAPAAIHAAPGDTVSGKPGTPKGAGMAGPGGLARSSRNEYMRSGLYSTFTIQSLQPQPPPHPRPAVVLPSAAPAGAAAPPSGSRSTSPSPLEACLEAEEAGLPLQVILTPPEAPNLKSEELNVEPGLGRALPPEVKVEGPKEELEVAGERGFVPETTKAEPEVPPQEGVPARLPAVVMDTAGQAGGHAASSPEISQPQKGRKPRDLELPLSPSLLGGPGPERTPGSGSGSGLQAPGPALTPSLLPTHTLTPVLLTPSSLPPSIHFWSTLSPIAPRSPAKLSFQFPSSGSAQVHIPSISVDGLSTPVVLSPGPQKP
# In short: as §1
# GABPA = target: T3, GABPA (Homo sapiens, UniProt Q06546 1-454)
# T3 sequence: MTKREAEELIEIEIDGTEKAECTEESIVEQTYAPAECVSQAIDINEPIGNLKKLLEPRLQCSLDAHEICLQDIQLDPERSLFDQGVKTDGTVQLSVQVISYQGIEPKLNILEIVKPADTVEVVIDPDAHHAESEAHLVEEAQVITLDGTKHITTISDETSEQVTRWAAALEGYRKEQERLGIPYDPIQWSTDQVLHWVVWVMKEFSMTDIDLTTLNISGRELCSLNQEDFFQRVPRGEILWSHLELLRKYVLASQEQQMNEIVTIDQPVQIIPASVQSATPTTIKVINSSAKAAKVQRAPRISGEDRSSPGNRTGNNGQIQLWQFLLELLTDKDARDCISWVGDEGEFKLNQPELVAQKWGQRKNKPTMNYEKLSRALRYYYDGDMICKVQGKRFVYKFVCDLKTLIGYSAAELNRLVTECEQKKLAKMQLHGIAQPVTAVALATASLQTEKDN
# In short: as §1
# ERG = target: T4, ERG (Homo sapiens, UniProt P11308 1-479)
# T4 sequence: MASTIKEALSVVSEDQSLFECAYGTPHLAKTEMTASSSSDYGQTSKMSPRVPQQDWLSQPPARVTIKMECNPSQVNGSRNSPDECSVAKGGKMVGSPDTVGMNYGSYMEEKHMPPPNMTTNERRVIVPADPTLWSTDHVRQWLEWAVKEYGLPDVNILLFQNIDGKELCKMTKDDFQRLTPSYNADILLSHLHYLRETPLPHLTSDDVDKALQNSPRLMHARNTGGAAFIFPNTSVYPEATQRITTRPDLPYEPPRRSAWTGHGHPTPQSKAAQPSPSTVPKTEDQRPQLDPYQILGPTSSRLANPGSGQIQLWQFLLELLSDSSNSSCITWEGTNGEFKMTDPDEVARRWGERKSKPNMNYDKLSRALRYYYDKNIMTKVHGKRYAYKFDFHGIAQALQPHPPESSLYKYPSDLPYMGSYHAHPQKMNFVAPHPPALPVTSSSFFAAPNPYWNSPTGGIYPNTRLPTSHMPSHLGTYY
# In short: as §1
# ELF1 = ELF1 (Homo sapiens, UniProt P32519 1-619)
# In short: as §1
# SPIB = SPIB (Homo sapiens, UniProt Q01892 1-262)
# In short: as §1
# ELK3 = target: T5, ELK3 (Homo sapiens, UniProt P41970 1-407)
# T5 sequence: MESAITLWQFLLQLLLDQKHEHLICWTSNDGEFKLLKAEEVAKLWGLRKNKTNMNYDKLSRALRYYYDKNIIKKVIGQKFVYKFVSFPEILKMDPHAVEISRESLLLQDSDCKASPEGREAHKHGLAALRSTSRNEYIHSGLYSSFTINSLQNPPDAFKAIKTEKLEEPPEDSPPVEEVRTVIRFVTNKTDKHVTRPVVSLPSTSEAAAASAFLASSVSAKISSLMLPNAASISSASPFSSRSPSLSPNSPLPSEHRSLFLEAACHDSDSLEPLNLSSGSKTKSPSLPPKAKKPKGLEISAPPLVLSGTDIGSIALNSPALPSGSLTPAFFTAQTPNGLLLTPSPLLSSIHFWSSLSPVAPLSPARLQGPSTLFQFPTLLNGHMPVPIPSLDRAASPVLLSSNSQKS
# In short: as §1
# ELF4 = ELF4 (Homo sapiens, UniProt Q99607 1-663)
# In short: as §1
# ELK4 = target: T6, ELK4 (Homo sapiens, UniProt P28324-2 1-405)
# T6 sequence: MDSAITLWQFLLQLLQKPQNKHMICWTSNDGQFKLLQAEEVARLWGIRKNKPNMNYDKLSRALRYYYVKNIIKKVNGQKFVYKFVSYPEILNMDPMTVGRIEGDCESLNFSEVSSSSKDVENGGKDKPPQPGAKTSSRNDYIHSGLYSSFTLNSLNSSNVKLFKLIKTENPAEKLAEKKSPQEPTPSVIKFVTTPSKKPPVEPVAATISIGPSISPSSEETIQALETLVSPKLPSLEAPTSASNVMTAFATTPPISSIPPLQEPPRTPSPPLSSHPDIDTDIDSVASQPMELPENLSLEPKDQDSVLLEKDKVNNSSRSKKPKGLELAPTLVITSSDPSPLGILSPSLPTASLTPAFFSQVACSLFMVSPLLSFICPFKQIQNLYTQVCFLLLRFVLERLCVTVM
# In short: as §1
# ETV2 = target: T7, ETV2 (Homo sapiens, UniProt O00321 1-342)
# T7 sequence: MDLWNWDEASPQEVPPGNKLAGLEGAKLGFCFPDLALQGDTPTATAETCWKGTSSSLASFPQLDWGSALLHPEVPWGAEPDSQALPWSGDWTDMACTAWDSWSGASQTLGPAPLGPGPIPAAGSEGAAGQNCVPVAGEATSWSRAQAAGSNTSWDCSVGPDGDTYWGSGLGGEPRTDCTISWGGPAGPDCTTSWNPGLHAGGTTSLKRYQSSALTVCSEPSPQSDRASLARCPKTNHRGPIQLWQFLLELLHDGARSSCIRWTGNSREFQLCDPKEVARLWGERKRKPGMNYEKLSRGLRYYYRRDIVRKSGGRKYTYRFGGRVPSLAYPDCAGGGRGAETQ
# In short: as §1
# ELF3 = target: T8, ELF3 (Homo sapiens, UniProt P78545 1-371)
# T8 sequence: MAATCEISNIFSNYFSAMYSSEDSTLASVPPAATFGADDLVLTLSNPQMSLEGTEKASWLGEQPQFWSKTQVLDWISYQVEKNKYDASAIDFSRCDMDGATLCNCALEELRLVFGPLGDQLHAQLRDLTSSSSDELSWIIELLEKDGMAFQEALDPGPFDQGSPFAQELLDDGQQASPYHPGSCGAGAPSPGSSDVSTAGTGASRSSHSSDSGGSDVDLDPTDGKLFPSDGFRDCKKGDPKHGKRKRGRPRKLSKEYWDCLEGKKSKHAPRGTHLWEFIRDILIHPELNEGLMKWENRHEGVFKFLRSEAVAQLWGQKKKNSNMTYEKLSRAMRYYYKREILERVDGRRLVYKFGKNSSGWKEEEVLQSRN
# In short: as §1
# ETV1 = ETV1 (Homo sapiens, UniProt P50549 1-477)
# In short: as §1
# ETV3L = target: T9, ETV3L (Homo sapiens, UniProt Q6ZN32 1-361)
# T9 sequence: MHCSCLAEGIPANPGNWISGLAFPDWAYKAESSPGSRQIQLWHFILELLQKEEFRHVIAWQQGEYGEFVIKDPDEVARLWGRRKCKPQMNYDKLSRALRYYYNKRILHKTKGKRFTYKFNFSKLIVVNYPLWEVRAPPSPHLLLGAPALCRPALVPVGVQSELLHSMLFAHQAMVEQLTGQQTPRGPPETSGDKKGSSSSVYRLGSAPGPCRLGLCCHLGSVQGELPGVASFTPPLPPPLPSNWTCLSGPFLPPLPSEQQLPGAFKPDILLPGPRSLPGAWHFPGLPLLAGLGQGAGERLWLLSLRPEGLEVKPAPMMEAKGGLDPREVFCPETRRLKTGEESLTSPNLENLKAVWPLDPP
# In short: as §1
# ETS2 = target: T10, ETS2 (Homo sapiens, UniProt P15036 1-469)
# T10 sequence: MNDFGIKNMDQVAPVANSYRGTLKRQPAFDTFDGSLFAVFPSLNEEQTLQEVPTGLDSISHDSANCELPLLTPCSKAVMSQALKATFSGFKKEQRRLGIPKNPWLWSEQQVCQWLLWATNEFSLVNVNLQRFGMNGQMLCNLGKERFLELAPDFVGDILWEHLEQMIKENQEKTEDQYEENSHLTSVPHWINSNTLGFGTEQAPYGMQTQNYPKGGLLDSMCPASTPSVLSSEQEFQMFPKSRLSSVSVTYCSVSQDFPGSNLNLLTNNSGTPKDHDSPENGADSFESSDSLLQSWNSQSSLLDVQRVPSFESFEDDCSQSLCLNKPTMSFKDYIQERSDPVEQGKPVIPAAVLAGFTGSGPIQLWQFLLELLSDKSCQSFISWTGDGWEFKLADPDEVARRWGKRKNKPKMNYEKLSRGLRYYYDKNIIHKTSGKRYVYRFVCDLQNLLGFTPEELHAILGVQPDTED
# In short: as §1
# ETV7 = target: T11, ETV7 (Homo sapiens, UniProt Q9Y603 1-341)
# T11 sequence: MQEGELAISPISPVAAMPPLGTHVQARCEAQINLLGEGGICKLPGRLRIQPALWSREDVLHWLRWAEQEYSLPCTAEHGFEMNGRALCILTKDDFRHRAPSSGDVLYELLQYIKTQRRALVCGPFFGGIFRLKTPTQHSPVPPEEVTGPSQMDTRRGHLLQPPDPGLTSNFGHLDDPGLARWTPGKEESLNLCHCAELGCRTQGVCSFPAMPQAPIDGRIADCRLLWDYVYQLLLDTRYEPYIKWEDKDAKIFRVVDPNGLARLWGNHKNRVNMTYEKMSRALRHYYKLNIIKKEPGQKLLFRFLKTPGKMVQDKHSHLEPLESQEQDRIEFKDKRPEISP
# In short: as §1
# ETV3 = target: T12, ETV3 (Homo sapiens, UniProt P41162-2 1-143)
# T12 sequence: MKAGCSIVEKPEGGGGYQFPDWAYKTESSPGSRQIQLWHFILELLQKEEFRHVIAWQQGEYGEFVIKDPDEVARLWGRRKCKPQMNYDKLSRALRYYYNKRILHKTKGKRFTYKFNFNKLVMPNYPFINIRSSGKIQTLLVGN
# In short: as §1
# ETV6 = ETV6 (Homo sapiens, UniProt P41212 1-452)
# In short: as §1
# Chain of ETV1 (P50549 whole entry): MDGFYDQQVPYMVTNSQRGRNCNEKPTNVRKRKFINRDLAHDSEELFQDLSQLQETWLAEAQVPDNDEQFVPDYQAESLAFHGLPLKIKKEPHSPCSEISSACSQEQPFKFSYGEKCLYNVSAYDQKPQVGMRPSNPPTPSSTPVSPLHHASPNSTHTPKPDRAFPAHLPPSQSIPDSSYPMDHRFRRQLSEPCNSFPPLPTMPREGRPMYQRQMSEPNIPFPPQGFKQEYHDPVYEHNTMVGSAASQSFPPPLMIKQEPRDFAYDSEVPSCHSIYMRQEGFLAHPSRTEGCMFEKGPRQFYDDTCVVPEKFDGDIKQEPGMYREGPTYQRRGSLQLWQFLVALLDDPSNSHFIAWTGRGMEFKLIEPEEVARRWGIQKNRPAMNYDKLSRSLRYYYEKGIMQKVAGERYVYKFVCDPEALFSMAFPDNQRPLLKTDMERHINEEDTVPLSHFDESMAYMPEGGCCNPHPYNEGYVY
# Chain of ETV6 (P41212 whole entry): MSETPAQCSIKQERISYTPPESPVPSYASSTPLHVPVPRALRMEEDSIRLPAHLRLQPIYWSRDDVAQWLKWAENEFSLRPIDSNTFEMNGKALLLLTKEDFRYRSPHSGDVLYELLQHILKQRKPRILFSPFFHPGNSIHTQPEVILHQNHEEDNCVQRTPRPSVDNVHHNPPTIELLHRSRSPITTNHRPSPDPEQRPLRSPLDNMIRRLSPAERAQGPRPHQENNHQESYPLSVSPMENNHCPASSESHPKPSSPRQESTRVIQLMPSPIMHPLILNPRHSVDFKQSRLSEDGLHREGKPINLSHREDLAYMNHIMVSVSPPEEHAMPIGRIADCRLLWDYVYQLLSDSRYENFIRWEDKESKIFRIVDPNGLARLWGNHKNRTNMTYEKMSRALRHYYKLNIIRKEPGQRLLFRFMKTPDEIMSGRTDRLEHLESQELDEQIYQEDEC
# Chain of ELF4 (Q99607 whole entry): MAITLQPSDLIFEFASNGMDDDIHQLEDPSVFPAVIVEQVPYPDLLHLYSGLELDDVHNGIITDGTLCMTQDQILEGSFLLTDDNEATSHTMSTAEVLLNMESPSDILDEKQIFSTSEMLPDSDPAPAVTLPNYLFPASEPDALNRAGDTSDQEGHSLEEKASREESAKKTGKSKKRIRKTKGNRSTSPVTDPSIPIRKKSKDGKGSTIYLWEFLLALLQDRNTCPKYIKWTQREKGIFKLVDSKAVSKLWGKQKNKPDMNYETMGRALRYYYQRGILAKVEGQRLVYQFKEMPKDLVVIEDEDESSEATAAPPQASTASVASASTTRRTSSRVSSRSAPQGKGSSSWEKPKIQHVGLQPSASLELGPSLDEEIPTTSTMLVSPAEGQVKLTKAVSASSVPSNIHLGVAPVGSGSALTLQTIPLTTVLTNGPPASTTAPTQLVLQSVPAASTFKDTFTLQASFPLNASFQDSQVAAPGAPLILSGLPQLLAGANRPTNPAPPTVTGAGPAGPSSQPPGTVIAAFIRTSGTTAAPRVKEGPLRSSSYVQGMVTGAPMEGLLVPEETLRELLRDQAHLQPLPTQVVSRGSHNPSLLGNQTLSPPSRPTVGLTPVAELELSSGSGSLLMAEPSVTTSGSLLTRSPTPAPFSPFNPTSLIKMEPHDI
# Chain of SPIB (Q01892 whole entry): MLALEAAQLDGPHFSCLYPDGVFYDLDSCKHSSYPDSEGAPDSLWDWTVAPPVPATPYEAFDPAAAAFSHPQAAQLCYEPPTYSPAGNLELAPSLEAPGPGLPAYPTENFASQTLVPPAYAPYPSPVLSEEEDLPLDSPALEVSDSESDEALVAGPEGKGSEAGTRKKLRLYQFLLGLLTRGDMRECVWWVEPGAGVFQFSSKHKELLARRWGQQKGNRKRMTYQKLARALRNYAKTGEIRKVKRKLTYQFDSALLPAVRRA
# Chain of ELF1 (P32519 whole entry): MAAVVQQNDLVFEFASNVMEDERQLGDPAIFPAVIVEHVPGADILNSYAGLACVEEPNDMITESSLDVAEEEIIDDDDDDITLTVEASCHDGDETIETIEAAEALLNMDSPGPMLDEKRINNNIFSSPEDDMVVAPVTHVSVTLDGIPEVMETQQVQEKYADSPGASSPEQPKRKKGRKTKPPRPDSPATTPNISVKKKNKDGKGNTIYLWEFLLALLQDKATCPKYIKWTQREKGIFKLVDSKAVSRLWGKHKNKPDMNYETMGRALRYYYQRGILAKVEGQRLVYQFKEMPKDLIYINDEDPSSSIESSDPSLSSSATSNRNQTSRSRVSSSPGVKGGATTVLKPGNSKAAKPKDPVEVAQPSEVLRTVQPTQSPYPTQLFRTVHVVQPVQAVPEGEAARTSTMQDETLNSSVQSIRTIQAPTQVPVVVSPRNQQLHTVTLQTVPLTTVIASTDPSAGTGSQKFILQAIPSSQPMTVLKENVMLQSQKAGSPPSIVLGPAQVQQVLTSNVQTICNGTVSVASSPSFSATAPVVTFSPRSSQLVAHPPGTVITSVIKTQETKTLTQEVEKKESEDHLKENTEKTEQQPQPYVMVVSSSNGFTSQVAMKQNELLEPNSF
sequence,measurement,setting,value
CGCGAT,binding signal,FLI1,"1.02 fold enrichment (6-mer frequency, TF over GST control)"
same,binding signal,ELK1,"1.07 fold enrichment (6-mer frequency, TF over GST control)"
same,binding signal,GABPA,"1.09 fold enrichment (6-mer frequency, TF over GST control)"
same,binding signal,ERG,"1.09 fold enrichment (6-mer frequency, TF over GST control)"
same,binding signal,ELF1,"1.06 fold enrichment (6-mer frequency, TF over GST control)"
same,binding signal,SPIB,"1.03 fold enrichment (6-mer frequency, TF over GST control)"
same,binding signal,ELK3,"1.07 fold enrichment (6-mer frequency, TF over GST control)"
same,binding signal,ELF4,"1.07 fold enrichment (6-mer frequency, TF over GST control)"
same,binding signal,ELK4,"1.22 fold enrichment (6-mer frequency, TF over GST control)"
same,binding signal,ETV2,"1.17 fold enrichment (6-mer frequency, TF over GST control)"
same,binding signal,ELF3,"1.15 fold enrichment (6-mer frequency, TF over GST control)"
same,binding signal,ETV1,"1.08 fold enrichment (6-mer frequency, TF over GST control)"
same,binding signal,ETV3L,"1.06 fold enrichment (6-mer frequency, TF over GST control)"
same,binding signal,ETS2,"1.07 fold enrichment (6-mer frequency, TF over GST control)"
same,binding signal,ETV7,"1.05 fold enrichment (6-mer frequency, TF over GST control)"
same,binding signal,ETV3,"1.08 fold enrichment (6-mer frequency, TF over GST control)"
same,binding signal,ETV6,"1.05 fold enrichment (6-mer frequency, TF over GST control)"
